The values below come from PubChem BioAssay.

Each structure is given as a SMILES string.

In experiment [1] the test system is Human papillomavirus type 1a protein E7 (residues 44-93). As to the kind of experiment: HPV1a E7 fragment binders on microarrays, primary screen, biochemical, small-molecule microarray, residues 44-93, 635 nm fluorescence (AID 1108).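 Note: E7 fragment applied at 1 µg/mL in TBST for 1 h at 4 C; score combines spot fluorescence with its signal to noise ratio.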 The note with it: small-molecule microarray binding, fluorescence 635 nm; higher = more signal.
Experiment [2] in a line: modulators of HCV replicon luciferase signal, primary screen, HCV replication inhibitor project, Huh7 cells, luciferase reporter (AID 1109).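 Note: huh7 hepatoma cells harbouring a luciferase neomycin HCV replicon reporter; luciferase luminescence as measure of HCV replicon replication; test concentration not given here.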 Particulars: 48 h, higher = more signal.
The target of experiment [3] is Left-right determination factor 2 (Homo sapiens) (UniProt O00292). The experiment can be described thus: LEFTY2 binders on small-molecule microarrays, primary screen, biochemical, small-molecule microarray, 635 nm fluorescence scan (AID 1110). Particulars: LEFTY2 binding, higher = more signal.
Left-right determination factor 2 (Homo sapiens), sequence (O00292 whole entry, looked up): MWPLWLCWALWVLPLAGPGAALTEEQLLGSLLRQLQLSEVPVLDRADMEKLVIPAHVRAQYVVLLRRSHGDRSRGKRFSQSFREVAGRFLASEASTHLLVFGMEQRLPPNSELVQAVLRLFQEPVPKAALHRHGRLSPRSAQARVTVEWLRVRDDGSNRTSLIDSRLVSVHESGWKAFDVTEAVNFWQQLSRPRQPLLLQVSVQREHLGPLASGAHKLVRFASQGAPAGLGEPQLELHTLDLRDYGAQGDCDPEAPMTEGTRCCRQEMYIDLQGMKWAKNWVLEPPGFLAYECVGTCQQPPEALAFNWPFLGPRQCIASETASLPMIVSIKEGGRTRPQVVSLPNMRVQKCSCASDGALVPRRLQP
The target in experiment [4] is Calmodulin-1 (Homo sapiens) (UniProt P0DP23). The experiment can be described thus: CALM1 binders on microarrays, EGTA buffer, profiling panel, biochemical, small-molecule microarray, Cy5-labelled CALM1 (AID 1111).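 Note: labelled calmodulin applied in Tris saline Tween buffer holding calcium plus EGTA and DTT.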 The note with it: Cy5-CALM1 binding fluorescence, higher = more signal.
Experiment [5] shares this target. As to the kind of experiment: calcium-bound CALM1 binders on microarrays, profiling panel, artefact control for SMM control-protein annotation, biochemical, small-molecule microarray, Cy5-labelled CALM1, plus calcium (AID 1112).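 Note: score merges spot fluorescence with signal to noise from triplicate slides.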 The note with it: Cy5-CALM1 binding fluorescence, higher = more signal.
Experiment [6] is described as follows: small-molecule microarray binders of probe aWnt5a, primary screen, biochemical, biotinylated probe, 635/667 nm fluorescence (AID 1113).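 Note: score merges 667 nm fluorescence intensity with signal-to-noise per printed feature.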 The note with it: higher = more signal.
A short description of experiment [7]: small-molecule microarray binders of probe aShh, primary screen, biochemical, biotinylated probe, 635/667 nm fluorescence (AID 1114).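 Note: probe is biotin-labelled aShh protein from a stem cell growth factor screen; measures binding of labelled protein to compounds printed on the slide; score merges feature fluorescence at 667 nm with signal-to-noise.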 Particulars: higher = more signal.
Experiment [8] in a line: small-molecule microarray binders of probe aNog, primary screen, biochemical, biotinylated probe, 635/667 nm fluorescence (AID 1115).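 Note: probe is biotinylated aNog protein used at 0.15 µg/mL for 1 h at 4 C; z-score combines 667 nm fluorescence of each spot with its signal to noise.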 Particulars: higher = more signal.
The target in experiment [9] is Torsin-1A-interacting protein 1 (Homo sapiens) (UniProt Q5JTV8). The experiment can be described thus: LAP1 binders from COS7 cell lysate, primary screen, small-molecule microarray, 635/667 nm fluorescence (AID 1116). Particulars: COS7-hLAP1 lysate binding, 635 nm fluorescence, higher = more signal.
Torsin-1A-interacting protein 1 (Homo sapiens), sequence (Q5JTV8 whole entry, looked up): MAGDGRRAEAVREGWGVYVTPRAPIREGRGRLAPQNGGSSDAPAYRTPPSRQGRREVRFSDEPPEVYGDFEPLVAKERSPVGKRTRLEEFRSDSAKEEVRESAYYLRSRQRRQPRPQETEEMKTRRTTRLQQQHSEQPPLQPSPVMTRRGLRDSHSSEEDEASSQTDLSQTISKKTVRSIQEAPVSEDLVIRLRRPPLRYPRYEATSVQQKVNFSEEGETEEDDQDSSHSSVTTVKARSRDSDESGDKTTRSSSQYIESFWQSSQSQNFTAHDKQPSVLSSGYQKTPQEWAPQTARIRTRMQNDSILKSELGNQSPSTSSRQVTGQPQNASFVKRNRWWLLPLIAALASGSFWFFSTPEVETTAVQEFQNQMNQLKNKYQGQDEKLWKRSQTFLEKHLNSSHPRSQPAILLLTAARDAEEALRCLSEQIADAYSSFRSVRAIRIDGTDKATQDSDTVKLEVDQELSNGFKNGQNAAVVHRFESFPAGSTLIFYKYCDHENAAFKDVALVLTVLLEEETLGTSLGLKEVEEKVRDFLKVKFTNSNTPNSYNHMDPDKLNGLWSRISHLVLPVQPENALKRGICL
Experiment [10] has as its target Alpha-bungarotoxin (Bungarus multicinctus) (UniProt P60615). As to the kind of experiment: alpha-bungarotoxin binders on microarray, profiling panel, artefact control for SMM control protein annotation, biochemical, small-molecule microarray, Alexa647 label, 635/667 nm fluorescence (AID 1117). Particulars: alpha-BTX-A647 binding fluorescence, higher = more signal.

Alpha-bungarotoxin (Bungarus multicinctus), sequence (P60615 whole entry, looked up): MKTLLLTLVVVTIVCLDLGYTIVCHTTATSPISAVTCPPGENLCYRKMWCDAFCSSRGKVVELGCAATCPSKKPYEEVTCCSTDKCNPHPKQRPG

Regarding `C[C@@H]1ON(c2ccccc2)[C@H](c2ccccc2)[C@H]1C(=O)O`, the composite z-score in experiment [1] was -0.429; in [3], 0.25; in [4], 0.0717; in experiment [5] it was -0.124; in experiment [6], 0.0377; in [7], -0.2. Moreover, the composite z-score in [8] came out at 0.618; in [9], 0.109; in experiment [10], 0.167. In addition, the z-score in [2] turned out to be 0.387.
Take `O=C(NCc1ccccc1)[C@@H]1c2ccccc2C(=O)N(Cc2ccc(OC(F)(F)F)cc2)[C@H]1c1ccc(CO)cc1`: the composite z-score in experiment [1] was 0.259; in [3] it was -0.725; in [4], -0.437; in [5], 0.284; in experiment [6], -0.0735; in experiment [7], -0.0813. Besides, the composite z-score in experiment [8] is 0.868; in [9], 1.15; in [10], -0.0863. Besides, the z-score in [2] was -1.1.
For the compound `CCCC#C[Si](O[C@H](CC)c1cn(Cc2ccccc2)nn1)(C(C)C)C(C)C`, the composite z-score in experiment [1] was 1.29; in experiment [3], 0.631; in experiment [4] it was -0.0722; in experiment [5], -0.337; in experiment [6], 0.0799; in experiment [7] it was -0.153. Also, the composite z-score is -0.234 in [8], 0.927 in [9] and 1.11 in [10]. The z-score in experiment [2] is -0.283.
In the case of `N#Cc1ccc(-c2cccc(=O)o2)cc1`, the composite z-score in [1] is 0.561; in [3], 0.0266; in experiment [4], -0.179; in experiment [5] it was -0.564; in [6], -0.0383; in [7], -0.349. Further, the values for the composite z-score in [8], in [9] and in [10] were 0.119, -0.102 and 0.26, respectively. For the same compound, the z-score in experiment [2] is -0.0585.
With `CN(C)C(=O)[C@]1(Cc2ccccc2)N=C(c2ccc(OCCCO)cc2)O[C@@H]1c1ccccc1CN=[N+]=[N-]`, the composite z-score in experiment [1] was 1.41; in experiment [3], -0.273; in experiment [4], 1.09; in experiment [5], 0.781; in [6], 0.027; in [7] it was 0.116. For the same compound, the results for the composite z-score in experiment [8], in experiment [9] and in experiment [10] were -0.294, 1.62 and 1.15, respectively. The z-score in experiment [2] was -2.79.
Turning to `COCCOC(=O)N1C(=O)[C@@]2(c3ccccc31)[C@H](C(=O)N1CCN(c3ncccn3)CC1)[C@H]1C(=O)O[C@H](c3ccccc3)[C@H](c3ccccc3)N1[C@@H]2c1ccccc1OCCO`, the composite z-score is 1.35 in experiment [1]; 0.687 in experiment [3]; 0.902 in [4]; 0.369 in experiment [5]; -0.0462 in [6]; 0.704 in experiment [7]. For the same compound, the composite z-score in [8] stood at 0.26; in [9], 0.405; in [10] it was 0.749. For the same compound, the z-score in experiment [2] is -1.79.
As to `NC(=O)NCC#Cc1ccc2c(c1)[C@]1(C(=O)N2)[C@H](c2ccc(OCCO)cc2)N2[C@H](c3ccccc3)[C@H](c3ccccc3)OC(=O)[C@H]2[C@@H]1C(=O)NC[C@H](O)c1ccccc1`, the composite z-score was 1.01 in experiment [1]; -0.375 in experiment [3]; 0.0317 in [4]; -0.194 in experiment [5]; -0.0572 in experiment [6]; -0.367 in experiment [7]. The composite z-score in experiment [8] was -0.559; in experiment [9] it was 0.727; in experiment [10], 0.502. The z-score in [2] was -1.27.
On to `O=C(NCC(O)CO)C1N=C(c2ccc(OCCCO)cc2)N(c2ccccc2)O1` (stereo not given), for which the composite z-score was 1.08 in experiment [1]; 0.48 in experiment [3]; 0.0138 in experiment [4]; -0.332 in experiment [5]; -0.103 in experiment [6]; -0.232 in experiment [7]. Moreover, the composite z-score in [8] was -0.243; in experiment [9] it was 1.35; in experiment [10], 0.282. Moreover, the z-score in experiment [2] was -0.95.
`CN(C)CCCC[C@@H]1NC(=O)[C@@H]2C[C@H](C(=O)NCCCCCN)[C@H](c3cccc(OCCO)c3)N2C1=O`: the composite z-score in experiment [1] is 1.11; in experiment [3], 0.64; in [4], 1.77; in experiment [5], 0.717; in experiment [6], -0.174; in experiment [7], -0.16. In addition, the values for the composite z-score in experiment [8], in experiment [9] and in experiment [10] were -0.301, 1.05 and 0.293, respectively. Further, the z-score in experiment [2] was 0.663.
Take `COc1ccc([Si](C)(C)[C@@H]2[C@@H](CC(=O)N3CCC[C@H]3CO)O[C@]3(C(=O)N(Cc4ccc(N5CCOC5=O)cc4)c4ccccc43)[C@H]2C)cc1`: the composite z-score in [1] was 1.06; in [3], 0.327; in experiment [4], 1.08; in experiment [5], 0.461; in [6], -0.175; in experiment [7], 0.0121. Also, the composite z-score was -0.402 in experiment [8], 1.1 in experiment [9] and 0.931 in experiment [10]. In addition, in experiment [2], the z-score is -1.58.
On to `O=C1O[C@@H](c2ccccc2)[C@@H](c2ccccc2)N2[C@@H](c3ccc(OCCO)cc3)[C@]3(C(=O)Nc4ccc(C#CCCO)cc43)[C@@H](C(=O)O)[C@H]12`, for which the composite z-score in [1] was 1.08; in [3], 0.687; in experiment [4], 2.03; in experiment [5] it was 0.408; in [6] it was 0.663; in [7], 0.582. Besides, the composite z-score is 2.45 in experiment [8], 1.99 in [9] and 1.95 in experiment [10]. In addition, in experiment [2], the z-score was -0.22.
Regarding `CO[C@H]1O[C@H](CO)[C@@H](OC(=O)Nc2ccccc2)[C@H](OC(=O)Nc2ccccc2)[C@H]1OC(=O)Nc1ccccc1`, the composite z-score in experiment [1] was 1.5; in experiment [3], -0.0522; in experiment [4] it was 1.34; in [5], -0.12; in experiment [6], 0.0519; in [7], -0.0709. For the same compound, the composite z-score in experiment [8] is -0.273; in experiment [9], 1.75; in [10] it was 1.05. The z-score in experiment [2] was -2.73.
Consider `C=CCC(OC(C)=O)[C@@H]1[C@@H](N(Cc2cc3ccccc3o2)C(=O)c2cccc3ccccc23)c2cc(OCCCO)ccc2N1C(=O)c1ccc2ccccc2n1` (stereo not given in full), for which the composite z-score in [1] was 0.193; in experiment [3], 0.186; in [4], -0.153; in experiment [5], 0.304; in experiment [6] it was -0.0346; in experiment [7] it was -0.0813. Besides, the composite z-score in experiment [8] is -0.0381; in experiment [9], 0.615; in [10] it was 0.0884. The same compound gave a z-score in experiment [2] of 0.0107.
Turning to `CCCCC(O)C1C=CC2C(=O)N(c3ccccc3)C(=O)C2N1Nc1ccccc1` (stereo not given), the composite z-score in experiment [1] was 1.24; in experiment [3] it was -0.484; in experiment [4], 1.14; in experiment [5], 1.06; in experiment [6], 0.0153; in experiment [7] it was 0.232. Also, the composite z-score in experiment [8] stood at 0.331; in [9], 0.721; in experiment [10], 1.45. Also, the z-score in experiment [2] is -0.375.
As for `COCCOC(=O)N1C(=O)[C@@]2(c3cc(C#CCC(C(=O)OC)C(=O)OC)ccc31)[C@H](C(=O)Nc1nc3ccccc3s1)[C@H]1C(=O)O[C@H](c3ccccc3)[C@H](c3ccccc3)N1[C@@H]2c1ccc(O)cc1`, the composite z-score in experiment [1] is 1.42; in experiment [3], 1.31; in [4], 0.975; in experiment [5], -0.0869; in [6] it was -0.0044; in experiment [7] it was -0.043. In addition, the composite z-score in experiment [8] was 0.459; in experiment [9] it was 0.706; in [10], 1.63. The z-score in [2] is -0.146.
Turning to `CN1C(=O)C2C(C3CC3)C=C3CN(Cc4cccc(Cl)c4)[C@@H]([C@@H](O)Cc4ccccc4)C3C2C1=O` (stereo not given in full), the composite z-score in experiment [1] was 1.36; in experiment [3], 0.526; in experiment [4], 0.283; in experiment [5], -0.469; in experiment [6], -0.244; in experiment [7], -0.462. Further, the composite z-score in [8] was -0.332; in experiment [9], 0.648; in experiment [10] it was 1.04. In addition, the z-score in experiment [2] was -1.6.
As for `COc1ccc(NN2C(C(O)c3ccc(I)cc3)C=CC3C(=O)N(C4CCCCC4)C(=O)C32)cc1` (stereo not given), the composite z-score was 1.43 in [1]; 0.349 in experiment [3]; 1.21 in experiment [4]; 0.679 in [5]; 0.18 in [6]; -0.147 in experiment [7]. The composite z-score came out at 0.261 in [8], 0.811 in [9] and 1.45 in experiment [10]. In addition, the z-score in experiment [2] was -2.6.
